# Reference: PubChem BioAssay (NCI)
# About 79,000 compounds went through this panel and 15% of them were active in at least one assay; those are over-represented in the sample as a whole. Unmarked numbers belong to inactive results. Active and inactive are the calls of the source. Cut-off read from the data, not from the text of the source: active = growth inhibition above about 70%; inactive = the rest.
# Columns and labels:
# [1] = NCI Yeast Anticancer Drug Screen. Data for the rad52 strain (AID 147);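 note: 0% = growth of vehicle-treated control cultures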; settings: S. cerevisiae rad52 mutant growth inhibition, hits give high values
# In short: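 The repair-mutant yeast strain was incubated with compounds, then growth was read and inhibition derived relative to vehicle.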
# [2] = NCI Yeast Anticancer Drug Screen. Data for the wt1 strain (AID 149);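 note: 0% = growth of vehicle-treated wt1 cultures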; settings: S. cerevisiae wt1 strain (SPY 50644) growth inhibition, hits give high values
# In short: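 Growth inhibition read against vehicle controls after compound exposure of the wt1 yeast strain.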
# [3] = NCI Yeast Anticancer Drug Screen. Data for the rad50EPP+ strain (AID 151);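 note: 0% = growth of vehicle-treated control cultures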; settings: S. cerevisiae rad50 mutant strain, hits give high values
# In short: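 Vehicle-normalised growth inhibition; rad50EPP+ yeast strain, altered in DNA damage repair, compound-treated.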
# [4] = NCI Yeast Anticancer Drug Screen. Data for the mgt1 strain (AID 153); settings: S. cerevisiae mgt1 mutant growth inhibition, hits give high values
# In short: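 Vehicle-normalized growth inhibition is determined in mgt1 yeast, a strain selected for a defined alteration in DNA repair or cell cycle control.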
# [5] = NCI Yeast Anticancer Drug Screen. Data for the rad50 strain (AID 155);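 note: 0% = growth of vehicle-only cultures of the same strain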; settings: S. cerevisiae rad50 strain growth inhibition, hits give high values
# In short: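 Readout: growth inhibition relative to vehicle-treated cultures. Compound exposure was carried out in a genetically defined yeast strain deficient in DNA damage repair.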
# [6] = NCI Yeast Anticancer Drug Screen. Data for the mec2-1 strain (AID 157); settings: S. cerevisiae mec2-1 strain, hits give high values
# In short: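 Mutant yeast (mec2-1) grown with compound; growth inhibition relative to vehicle control reported.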
# [7] = NCI Yeast Anticancer Drug Screen. Data for the rad14 strain (AID 159);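 note: 0% = growth of vehicle-treated control cultures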; settings: S. cerevisiae rad14 strain growth inhibition, hits give high values
# In short: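 Growth inhibition vs vehicle controls; genetically altered yeast strain (DNA damage repair defect) treated with test compounds.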
# [8] = NCI Yeast Anticancer Drug Screen. Data for the sgs1 mgt1 strain (AID 161);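 note: 0% = growth of cultures given vehicle only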; settings: S. cerevisiae sgs1 mgt1 strain, hits give high values
# In short: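 Compounds are added to genetically altered yeast, and growth is compared with cultures given vehicle alone to give percent inhibition.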
# [9] = NCI Yeast Anticancer Drug Screen. Data for the CLN2oe strain (AID 163);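 note: 0% = growth of vehicle-only control cultures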; settings: S. cerevisiae CLN2oe strain, hits give high values
# In short: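 Compounds are applied to yeast harbouring a defined cell-cycle control change; reduced growth compared with vehicle-treated controls gives the value.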
# [10] = NCI Yeast Anticancer Drug Screen. Data for the cln2 rad14 strain (AID 165);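 note: 0% = growth equal to vehicle treated cultures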; settings: S. cerevisiae cln2 rad14 strain, hits give high values
# In short: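 Readout is yeast growth inhibition versus vehicle-treated controls, using a strain with cln2 and rad14 alterations exposed to compound.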
# [11] = NCI Yeast Anticancer Drug Screen. Data for the bub3 strain (AID 167); settings: S. cerevisiae bub3 mutant strain, hits give high values
# In short: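 Readout: yeast growth inhibition, expressed relative to vehicle-only wells. The test organism is a mutant strain from a panel with lesions in DNA repair or checkpoint genes.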
# [12] = NCI Yeast Anticancer Drug Screen. Data for the sgs1 strain (AID 173);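 note: 0% = growth of vehicle-only control cultures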; settings: S. cerevisiae sgs1 mutant, hits give high values
# In short: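 Each compound was added to cultures of the altered yeast strain. Growth was recorded, and inhibition was derived by comparison with vehicle controls.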
# [13] = NCI Yeast Anticancer Drug Screen. Data for the mlh1 rad18 strain (AID 175); settings: S. cerevisiae mlh1 rad18 strain growth inhibition, hits give high values
# In short: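 Genetically defined yeast (DNA repair-deficient) exposed to compounds; growth inhibition determined relative to vehicle.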
# [14] = NCI Yeast Anticancer Drug Screen. Data for the rad18 strain (AID 177); settings: S. cerevisiae rad18 mutant growth inhibition, hits give high values
# In short: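 Vehicle-treated cultures served as the baseline for scoring compound-induced growth inhibition in DNA-repair-mutant yeast.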
# [15] = NCI Yeast Anticancer Drug Screen. Data for the wt2 strain (AID 169);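 note: 0% = growth of vehicle-treated yeast cultures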; settings: S. cerevisiae wt2 strain growth inhibition, hits give high values
# In short: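 Against vehicle-treated controls, the growth of yeast exposed to each compound was compared, and the inhibition was recorded.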
# [16] = NCI Yeast Anticancer Drug Screen. Data for the mlh1 strain (AID 171);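 note: 0% = growth of vehicle-treated control cultures of the same strain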; settings: S. cerevisiae mlh1 strain growth inhibition, hits give high values
# In short: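 Measured: yeast growth. Reference: vehicle-treated controls. Organism: strain with a defined alteration affecting DNA damage repair or cell cycle control, treated with compound.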
# [17] = at 5.0 µM (retest, dose inferred, filed as 0.5)
# [18] = at 50.0 µM (retest, dose inferred, filed as 5.0)
structure (smiles),measurement,setting,value
COc1ccc(O)c(/C=N\Nc2ccccc2)c1,growth inhibition,[1]; at 1.2 µM,-10%
same,growth inhibition,[1]; at 3.7 µM,-11%
same,growth inhibition,[1]; at 11.0 µM,-3%
same,growth inhibition,[1]; at 33.0 µM,54%
same,growth inhibition,[1]; at 100.0 µM,55%
same,growth inhibition,[2]; at 1.2 µM,-1%
same,growth inhibition,[2]; at 3.7 µM,5%
same,growth inhibition,[2]; at 11.0 µM,11%
same,growth inhibition,[2]; at 33.0 µM,12%
same,growth inhibition,[2]; at 100.0 µM,33%
same,growth inhibition,[3]; at 1.2 µM,-8%
same,growth inhibition,[3]; at 3.7 µM,-18%
same,growth inhibition,[3]; at 11.0 µM,13%
same,growth inhibition,[3]; at 33.0 µM,50%
same,growth inhibition,[3]; at 100.0 µM,70% (active)
same,growth inhibition,[4]; at 1.2 µM,-6%
same,growth inhibition,[4]; at 3.7 µM,-7%
same,growth inhibition,[4]; at 11.0 µM,-6%
same,growth inhibition,[4]; at 33.0 µM,-6%
same,growth inhibition,[4]; at 100.0 µM,36%
same,growth inhibition,[5]; at 1.2 µM,-14%
same,growth inhibition,[5]; at 3.7 µM,-9%
same,growth inhibition,[5]; [17],-124%
same,growth inhibition,[5]; at 11.0 µM,-4%
same,growth inhibition,[5]; at 33.0 µM,25%
same,growth inhibition,[5]; [18],71% (active)
same,growth inhibition,[5]; at 50.0 µM,99.4% (active)
same,growth inhibition,[5]; at 100.0 µM,73% (active)
same,growth inhibition,[6]; at 1.2 µM,-6%
same,growth inhibition,[6]; at 3.7 µM,-5%
same,growth inhibition,[6]; [17],-52%
same,growth inhibition,[6]; at 11.0 µM,-5%
same,growth inhibition,[6]; at 33.0 µM,-5%
same,growth inhibition,[6]; [18],-12%
same,growth inhibition,[6]; at 50.0 µM,99.3% (active)
same,growth inhibition,[6]; at 100.0 µM,-2%
same,growth inhibition,[7]; at 1.2 µM,0%
same,growth inhibition,[7]; at 3.7 µM,-1%
same,growth inhibition,[7]; at 11.0 µM,5%
same,growth inhibition,[7]; at 33.0 µM,30%
same,growth inhibition,[7]; at 100.0 µM,94% (active)
same,growth inhibition,[8]; [17],-64%
same,growth inhibition,[8]; [18],-22%
same,growth inhibition,[8]; at 50.0 µM,98.8% (active)
same,growth inhibition,[9]; at 1.2 µM,-8%
same,growth inhibition,[9]; at 3.7 µM,-9%
same,growth inhibition,[9]; at 11.0 µM,-14%
same,growth inhibition,[9]; at 33.0 µM,-14%
same,growth inhibition,[9]; at 100.0 µM,21%
same,growth inhibition,[10]; [17],-61%
same,growth inhibition,[10]; [18],-19%
same,growth inhibition,[10]; at 50.0 µM,99% (active)
same,growth inhibition,[11]; at 1.2 µM,-9%
same,growth inhibition,[11]; at 3.7 µM,-9%
same,growth inhibition,[11]; [17],-73%
same,growth inhibition,[11]; at 11.0 µM,-9%
same,growth inhibition,[11]; at 33.0 µM,6%
same,growth inhibition,[11]; [18],-4%
same,growth inhibition,[11]; at 50.0 µM,98.9% (active)
same,growth inhibition,[11]; at 100.0 µM,49%
same,growth inhibition,[12]; at 1.2 µM,-13%
same,growth inhibition,[12]; at 3.7 µM,-9%
same,growth inhibition,[12]; at 11.0 µM,11%
same,growth inhibition,[12]; at 33.0 µM,39%
same,growth inhibition,[12]; at 100.0 µM,94% (active)
same,growth inhibition,[13]; [17],-132%
same,growth inhibition,[13]; [18],13%
same,growth inhibition,[13]; at 50.0 µM,98.5% (active)
same,growth inhibition,[14]; at 1.2 µM,-9%
same,growth inhibition,[14]; at 3.7 µM,-8%
same,growth inhibition,[14]; at 11.0 µM,-2%
same,growth inhibition,[14]; at 33.0 µM,14%
same,growth inhibition,[14]; at 100.0 µM,54%
NC(=O)NN=C(CS)CS,growth inhibition,[1]; at 1.2 µM,-1%
same,growth inhibition,[1]; at 3.7 µM,4%
same,growth inhibition,[1]; at 11.0 µM,19%
same,growth inhibition,[1]; at 33.0 µM,50%
same,growth inhibition,[1]; at 100.0 µM,88% (active)
same,growth inhibition,[2]; at 1.2 µM,-1%
same,growth inhibition,[2]; at 3.7 µM,-2%
same,growth inhibition,[2]; at 11.0 µM,-1%
same,growth inhibition,[2]; at 33.0 µM,17%
same,growth inhibition,[2]; at 100.0 µM,33%
same,growth inhibition,[3]; at 1.2 µM,-2%
same,growth inhibition,[3]; at 3.7 µM,-1%
same,growth inhibition,[3]; at 11.0 µM,-5%
same,growth inhibition,[3]; at 33.0 µM,6%
same,growth inhibition,[3]; at 100.0 µM,29%
same,growth inhibition,[4]; at 1.2 µM,-1%
same,growth inhibition,[4]; at 3.7 µM,0%
same,growth inhibition,[4]; at 11.0 µM,2%
same,growth inhibition,[4]; at 33.0 µM,12%
same,growth inhibition,[4]; at 100.0 µM,66%
same,growth inhibition,[5]; at 1.2 µM,1%
same,growth inhibition,[5]; at 3.7 µM,30%
same,growth inhibition,[5]; [17],4%
same,growth inhibition,[5]; at 11.0 µM,31%
same,growth inhibition,[5]; at 33.0 µM,44%
same,growth inhibition,[5]; [18],57%
same,growth inhibition,[5]; at 50.0 µM,63.8%
same,growth inhibition,[5]; at 100.0 µM,89% (active)
same,growth inhibition,[6]; at 1.2 µM,0%
same,growth inhibition,[6]; at 3.7 µM,0%
same,growth inhibition,[6]; [17],1%
same,growth inhibition,[6]; at 11.0 µM,6%
same,growth inhibition,[6]; at 33.0 µM,24%
same,growth inhibition,[6]; [18],28%
same,growth inhibition,[6]; at 50.0 µM,48.5%
same,growth inhibition,[6]; at 100.0 µM,60%
same,growth inhibition,[7]; at 1.2 µM,-2%
same,growth inhibition,[7]; at 3.7 µM,0%
same,growth inhibition,[7]; at 11.0 µM,6%
same,growth inhibition,[7]; at 33.0 µM,30%
same,growth inhibition,[7]; at 100.0 µM,97% (active)
same,growth inhibition,[8]; [17],2%
same,growth inhibition,[8]; [18],32%
same,growth inhibition,[8]; at 50.0 µM,75% (active)
same,growth inhibition,[10]; [17],-22%
same,growth inhibition,[10]; [18],9%
same,growth inhibition,[10]; at 50.0 µM,-11.9%
same,growth inhibition,[11]; at 1.2 µM,0%
same,growth inhibition,[11]; at 3.7 µM,-7%
same,growth inhibition,[11]; [17],-3%
same,growth inhibition,[11]; at 11.0 µM,3%
same,growth inhibition,[11]; at 33.0 µM,14%
same,growth inhibition,[11]; [18],15%
same,growth inhibition,[11]; at 50.0 µM,27.4%
same,growth inhibition,[11]; at 100.0 µM,56%
same,growth inhibition,[15]; at 1.2 µM,0%
same,growth inhibition,[15]; at 3.7 µM,8%
same,growth inhibition,[15]; at 11.0 µM,2%
same,growth inhibition,[15]; at 33.0 µM,10%
same,growth inhibition,[15]; at 100.0 µM,46%
same,growth inhibition,[16]; at 1.2 µM,0%
same,growth inhibition,[16]; at 3.7 µM,-1%
same,growth inhibition,[16]; at 11.0 µM,3%
same,growth inhibition,[16]; at 33.0 µM,14%
same,growth inhibition,[16]; at 100.0 µM,60%
same,growth inhibition,[12]; at 1.2 µM,0%
same,growth inhibition,[12]; at 3.7 µM,5%
same,growth inhibition,[12]; at 11.0 µM,18%
same,growth inhibition,[12]; at 33.0 µM,49%
same,growth inhibition,[12]; at 100.0 µM,89% (active)
same,growth inhibition,[13]; [17],5%
same,growth inhibition,[13]; [18],47%
same,growth inhibition,[13]; at 50.0 µM,84.8% (active)
same,growth inhibition,[14]; at 1.2 µM,-1%
same,growth inhibition,[14]; at 3.7 µM,6%
same,growth inhibition,[14]; at 11.0 µM,19%
same,growth inhibition,[14]; at 33.0 µM,61%
same,growth inhibition,[14]; at 100.0 µM,95% (active)
